Only some compounds are listed: those with a hit (about 7.7% of all), similar ones and a draw of the others.
HCMV inh: qHTS Assay for inhibitors of the human cytomegalovirus (HCMV). HFF cells, HCMV-luciferase reporter, 72 h; active compounds read low. actives 4.5% (n = 410,000). AID 1259415, 2018. activity change, negative = inhibition, % at 57.5 µM; in the data active means activity change below about -60%; inconclusive means no clear call, values can overlap the other calls; inactive means above about -39%
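After 16 h attachment at 37C, HFF cells received test compound and HCMV-luciferase (1 PFU/cell); reporter luminescence read 72 h later, data normalized against buffer-only and known inhibitor Salinomycin.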
TbPYK inhibitor: qHTS of Trypanosoma Brucei Inhibitors; actives 0.12% (n = 410,000); TbPYK enzyme, Kinase-Glo Plus ATP luminescence, 45 min; Potency, µM (titrated, usually from 76.8 µM), for inactives: at the top dose activity, negative = inhibition, usual class: inhibitors; pyruvate kinase (Trypanosoma brucei), Q57TT1; further: potency means the concentration at half of the fitted maximal effect; nearly all actives have a fitted effect of over 50% in size
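Assay buffer: 50 mM TEA pH 7.2, 100 mM KCl, 10 mM MgCl2, 0.05% BSA, 0.01% Tween-20. Pyruvate kinase from T. brucei plus substrate met compound, then ADP (130 uM final). Luminescence was read post 45 min RT.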
FBPA Giardia inh: qHTS Assay for Inhibitors of Fructose-1,6-bisphosphate Aldolase from Giardia Lamblia. purified Giardia FBPA. actives 0.71% (n = 290,000). AID 2451, 2010. A8B2U2. Potency, µM (series often up to 59.6 µM), inactives show at the highest dose activity, negative = inhibition, most hits filed as inhibitors; further: potency means the concentration at half of the fitted maximal effect; nearly all actives have a fitted effect of over 55% in size
Target sequence (A8B2U2 whole entry, looked up): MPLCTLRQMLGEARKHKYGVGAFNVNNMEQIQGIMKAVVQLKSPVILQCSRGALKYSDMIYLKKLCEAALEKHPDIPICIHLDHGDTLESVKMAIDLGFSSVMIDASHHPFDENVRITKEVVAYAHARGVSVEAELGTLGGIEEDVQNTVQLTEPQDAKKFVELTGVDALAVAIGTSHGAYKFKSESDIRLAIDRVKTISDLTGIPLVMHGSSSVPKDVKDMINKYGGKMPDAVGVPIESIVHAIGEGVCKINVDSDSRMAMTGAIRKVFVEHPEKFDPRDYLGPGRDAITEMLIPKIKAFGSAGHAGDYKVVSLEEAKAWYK
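Giardia FBPA (40 nM reagent) was preincubated 10 min at RT with compound (up to 57.5 uM final), then substrate plus GAPDH/TPI/NAD/arsenate coupling system with diaphorase/resazurin was added; resorufin fluorescence (525/598 nm) was read after 20 min.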
Sm TGR inh: qHTS Assay for the Inhibitors of Schistosoma Mansoni Peroxiredoxins; Schistosoma mansoni thioredoxin glutathione reductase (TGR), Q962Y6; purified TGR, DTNB reduction, TNB absorbance 405 nm; Potency, µM (doses to about 114 µM), without a hit: at the highest dose activity change, negative = inhibition, most hits filed as inhibitors; actives 3% (n = 360,000); further: potency means the concentration at half of the fitted maximal effect; nearly all actives have a fitted effect of over 60% in size
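First, TGR (20 nM dispensed) and NADPH were mixed with compound. Second, a 15 min room-temperature incubation followed. Third, further NADPH and then DTNB were added to start the reaction. Finally, TNB absorbance was monitored kinetically.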
FMDV antiviral: High Throughput Screening for Foot and Mouth Disease Virus Antivirals; FMDV antiviral cell-based qHTS; Potency, µM (titrated, usually from 57.9 µM), without a hit: top-dose activity change, negative = inhibition, hits mostly inhibitors; actives 1.2% (n = 410,000); calls by dose curve; tested in HEK293T cells; further: read-out not given here; potency means the concentration at half of the fitted maximal effect; nearly all actives have a fitted effect of over 45% in size
RE007 growth inh: qHTS Assay for Inhibitors of the HIV-1 protein Vpr | actives 0.21% (n = 360,000) | Potency, µM (top dose mostly 92.2 µM), inactives show at the highest dose activity change, negative = less growth, most hits filed as inhibitors | S. pombe RE007 Vpr strain, BacTiter-Glo ATP luminescence, 24 h | AID 651644, 2012; active means well fitted falling curve with a large enough effect; inconclusive means small, poorly fitted or top-dose-only effect; inactive means no such curve, though single readings can be large or run the other way; further: potency means the concentration at half of the fitted maximal effect; nearly all actives have a fitted effect of over 50% in size
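Fission yeast strain RE007, carrying one chromosomally integrated HIV-1 vpr copy, was seeded at OD 0.01 in PMG+AL medium with 23 nL pinned compound. After 24 h at 30 °C and 99% humidity, viability was read by BacTiter-Glo luminescence.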
* marks the source's active call; other numbers are inactive results; ? = inconclusive; . = no result shown; [ ] = another dose, or the depositor's remark. Unless noted, the call rests on the fitted dose curve; in most records, active means well fitted curve in the direction sought with a large enough effect; inconclusive means small, poorly fitted or top-dose-only effect, or another doubt; inactive means no such curve, though single readings can be large; an effect the other way counts as inactive or inconclusive. On the % scale 0 is the no-effect control and ±100 the full control effect.

SMILES	HCMV inh	TbPYK inhibitor	FBPA Giardia inh	Sm TGR inh	FMDV antiviral	RE007 growth inh
COc1ccc2nc3c(cc2c1)c(NC(=O)c1cccs1)nn3CC(C)C	-84*	-9%	?	1%	2%	-14%
COc1ccccc1CN1C(=O)C(C)ON=C1c1ccccc1F (configuration not stated)	-80*	-11%	.	.	-19%	3%[18.4 µM]
Nc1cc2ccccc2cc1NS(=O)(=O)N1CCCCC1	4	.	.	.	.	.
CC(=NCc1ccco1)c1c(O)n(Cc2ccccc2)c(=O)[nH]c1=O	-19	-2%	3%	35µM*	-20%	2%
NC(=O)c1cc2ccncc2c2ccccc12	-99*	-5%	3%	-14%	-16%	.
CC1CCN(S(=O)(=O)c2cn(CC(=O)Nc3ccc(F)c(Cl)c3)c(=O)c3ccccc23)CC1	-63*	-8%	.	40%	0%	.
CCOC(=O)C1CCCN(Cc2nc(N)nc(Nc3ccc(Cl)cc3)n2)C1 (configuration not stated)	?	-5%	-5%	-28%	28µM*	-2%
COc1ccc(CNCCC(c2ccc3c(c2)OCO3)c2ccccc2OC)cc1 (configuration not stated)	-106*	-9%	.	1%	-31%	.
O=C(N/N=C/c1ccco1)c1cccc(N2Cc3ccccc3C2)c1	-25	-17%	-21%	3.5µM*	-2%	-2%
COc1ccc(-c2n[nH]c(=S)n2-c2ccc(C)cc2)cc1	-12	?	1%	-5%	-13%	19%
O=C(Nc1cccc(Cl)c1)Nc1cc(S(=O)(=O)N2CCCCC2)ccc1Cl	-99*	1%	0%	-1%	?	-22%
Cc1cc(=O)[nH]c(N/N=C/c2cc(C)n(-c3ccccc3)c2C)n1	0	-2%	-12%	32µM*	?	4%
Cc1ccc2cccc(NS(=O)(=O)c3ccccc3)c2n1	-80*	0%	.	1%	?	6%
O=C(COc1ccccc1[N+](=O)[O-])N/N=C/C=C/c1ccco1	?	-19%	.	35µM*	5%	-5%
CC[C@H]1OC(=O)[C@H](C)[C@@H](O[C@H]2C[C@@](C)(OC)[C@@H](O)[C@H](C)O2)C(C)[C@@H](O[C@@H]2O[C@H](C)C[C@H](N(C)C)[C@@H]2O)[C@](C)(OC)C[C@@H](C)C(=O)[C@H](C)[C@@H](O)[C@]1(C)O (some centres not stated)	.	3%	-4%	.	0%	.
CC(=O)c1ccc(NC(=S)Nc2ccc(N3CCOCC3)cc2)cc1	-28	-2%	-11%	45µM*	3%	1%
CCN(CC)c1ccc2c(O)cc(=O)oc2c1	20	4%	0%	3%	0%	0%
Cc1oc2c(c1C(=O)c1ccc(Cl)cc1)C(=O)C(=O)c1ccccc1-2	?	3%	0.89µM*	?	?	-15%
COc1ccc(CCn2c(C)nc3ccccc3c2=O)cc1OC	-33	6%	0%	.	-18%	-22%
COc1cccc2sc(=NC(=O)CS(=O)(=O)c3ccc(F)cc3)n(C)c12	-19	-6%	.	-3%	?	6%
Cc1ccc(C)c(N2CCN(S(=O)(=O)c3ccc4oc(=O)c5ncn(C)c5c4c3)CC2)c1	-2	-1%	.	-4%	-5%	.
Cc1oc(-c2ccc(C(=O)NCc3ccc(F)cc3)cc2)nc1CS(=O)c1ccccc1 (configuration not stated)	-26	-8%	.	?	?	.
CCC(=O)C1=C(c2ccccc2)N(C(=O)CC)n2c(nnc2C2CCCCC2)S1	22	-5%	.	8%	-7%	.
NC(N)=N/N=C/c1ccccc1Cl	-14	-3%	1%	12%	-19%	-7%
COC(=O)C1=C(C)NC(=O)/C1=C\c1cc(C)n(-c2ccc(F)cc2)c1C	9	1%	?	.	19%	-17%
SMILES	HCMV inh	TbPYK inhibitor	FBPA Giardia inh	Sm TGR inh	FMDV antiviral	RE007 growth inh
Cc1oc2ccc(O)c(CN3CCCCCC3)c2c1C(=O)Nc1cccc(Cl)c1C	-100*	1%	.	4%	?	.
Cc1cc(Oc2ccc(N)cn2)cc(C)c1Cl	25	-9%	-6%	40µM*	-18%	28%
CCOC(=O)c1ccc(-n2c(CCC(=O)O)ccc2-c2ccc(Br)cc2)cc1	28	3%	.	20µM*	-13%	.
O=C(CN(Cc1ccco1)C(=O)c1ccccc1F)Nc1ccccc1C(F)(F)F	-15	-2%	.	-20%	-9%	-6%
CCCCN(C(=O)C(C)Oc1ccc(Br)cc1)c1c(N)n(Cc2ccccc2)c(=O)[nH]c1=O (configuration not stated)	-5	?	.	89µM*	-19%	-16%
CC(=O)c1ccc(S(=O)(=O)Nc2ccc(-c3cn4c(C)csc4n3)cc2)cc1	50	-10%	.	7%	28%	.
COc1cccc(C(=O)/C=C/Nc2ccc(S(=O)(=O)Nc3cccc(C(C)=O)c3)cc2)c1	-35	0%	2%	-2%	-23%	6%
COc1ccc(F)cc1S(=O)(=O)NCC(c1ccco1)S(=O)(=O)c1ccc(F)cc1 (configuration not stated)	-27	3%	.	0.32µM*	54%	.
CCCCn1c(SCC(=O)Nc2ccc3c(c2)OCCO3)nnc1C(CC)N(C)C (configuration not stated)	-3	-12%	.	-6%	0%	-25%
Cc1ccc(Cn2c(=N)c(C(=O)NCC3CCCO3)cc3c(=O)n4ccccc4nc32)cc1 (configuration not stated)	-9	-2%	14%	-3%	-2%	-5%
COC(=O)c1ccc(NC(=O)CN2CCCN(Cc3ccc(Cl)cc3)S2(=O)=O)cc1	11	3%	.	-1%	-21%	.
O=C(Cn1nnc(-c2cccc(C(F)(F)F)c2)n1)NCc1ccc(F)cc1	-19	-4%	.	4%	-24%	.
Cc1cc(C)c(C(=O)N2CCCC(N3CCN(c4ccc(F)cc4)CC3)C2)o1 (configuration not stated)	-69*	-5%	-1%	4%	?	-14%
Cc1cccn2c(Nc3ccccc3)c(-c3ccccn3)nc12	-66*	-1%	12%	13%	-29%	?
O=[N+]([O-])c1ccc(S(=O)(=O)Nc2ccc(-c3ccccc3)cc2)cc1	-18	-3%	.	.	20%	35µM*
Cc1cccc(C(=O)N2CCc3cc(CNC(=O)c4ccc(Br)o4)ccc32)c1	-67*	0%	.	3%	6%	.
CCc1cccc(C)c1NC(=O)CSc1n[nH]c(-c2ccccc2)n1	-12	-1%	.	4%	?	.
c1ccc(N(c2ccccc2)c2nc(N3CCCC3)nc(-n3ccnc3)n2)cc1	-66*	6%	8%	-21%	?	-18%
Cc1ccc(/C=C/C(=O)NCc2ccc(S(N)(=O)=O)cc2)o1	?	10µM*	-20%	.	2%	-6%

Bioassay records from PubChem.
